“And” between values parts separate entries of the source, which are not always exact repeats. Equal values may be shown once. More than one record can exist for a structure, and the calls need not agree. The source made the active and inactive calls. The calls were made as follows: active = hit-call score of the fitted dose curve at least 0.9, where 1 is the maximum; inactive = score below 0.9.
Experiments:
[1] = BSK_hDFCGF_SRB: Viability Assessment in the BioMAP Diversity Plus: hDFCGF Assay (AID 2283061); conditions: primary human foreskin fibroblasts;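 also: cells exposed to compound for 24 h before the read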
Procedure, shortened: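 SRB-based viability read on primary human skin fibroblasts at 24 h: TCA fixation, 0.1% dye, 560 nm. Gain or loss of signal is fitted against the DMSO negative control.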

[2] = read-out: TIMP metallopeptidase inhibitor 1 (TIMP1), TIMP1 (gene 7076); assay: BSK_hDFCGF_TIMP1: BioMAP Diversity Plus: hDFCGF Assay for TIMP metallopeptidase inhibitor 1 (TIMP1) Biomarker Activity (AID 2283062); conditions: primary human foreskin fibroblasts; actives raise or lower the signal
Procedure, shortened: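 Bidirectional curve fitting against DMSO baseline yielded this endpoint, based on ELISA detection of TIMP-1 in primary human foreskin fibroblasts exposed to compound for 24 h.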

[3] = read-out: Monokine induced gamma interferon (MIG), CXCL9 (gene 4283); assay: BSK_hDFCGF_MIG: BioMAP Diversity Plus: hDFCGF Assay for Monokine induced gamma interferon (MIG) Biomarker Activity (AID 2283063); conditions: primary human foreskin fibroblasts; actives raise or lower the signal
Procedure, shortened: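 Endpoint derived by bidirectional fitting relative to DMSO; MIG quantified via ELISA in primary human foreskin fibroblasts harvested 24 h after dosing.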

[4] = read-out: Matrix Metallopeptidase 1 (MMP1), MMP1 (gene 4312); assay: BSK_hDFCGF_MMP1: BioMAP Diversity Plus: hDFCGF Assay for Matrix Metallopeptidase 1 (MMP1) Biomarker Activity (AID 2283064); conditions: primary human foreskin fibroblasts; actives raise or lower the signal
Procedure, shortened: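 Primary human foreskin fibroblasts in the hDFCGF system were dosed with test chemical, and MMP1 was measured by ELISA 24 h later. Values come from bidirectional curve fitting against the DMSO baseline.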

[5] = read-out: Vascular cell adhesion molecule 1 (VCAM1), VCAM1 (gene 7412); assay: BSK_hDFCGF_VCAM1: BioMAP Diversity Plus: hDFCGF Assay for Vascular cell adhesion molecule 1 (VCAM1) Biomarker Activity (AID 2283065); conditions: primary human foreskin fibroblasts; actives raise or lower the signal;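 as to AC50: VCAM-1 protein level quantified by ELISA after 24 h chemical exposure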
Procedure, shortened: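 Measured after 24 h chemical treatment of primary human skin fibroblasts, VCAM-1 was detected by ELISA and concentration-response analysed in both directions versus DMSO vehicle.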

[6] = read-out: Plasminogen activator inhibitor-1 (PAI1), SERPINE1 (gene 5054); assay: BSK_hDFCGF_PAI1: BioMAP Diversity Plus: hDFCGF Assay for Plasminogen activator inhibitor-1 (PAI1) Biomarker Activity (AID 2283066); conditions: primary human foreskin fibroblasts; actives raise or lower the signal
Procedure, shortened: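 PAI-1 levels, determined by ELISA, served as the endpoint in human foreskin fibroblast cultures exposed to compound for 24 h, with DMSO as baseline.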

[7] = read-out: Intercellular Adhesion Molecule 1 (ICAM1), ICAM1 (gene 3383); assay: BSK_KF3CT_ICAM1: BioMAP Diversity Plus: KF3CT Assay for Intercellular Adhesion Molecule 1 (ICAM1) Biomarker Activity (AID 2283067); conditions: primary human keratinocytes with fibroblasts; actives raise or lower the signal
Procedure, shortened: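 Bidirectional curve fitting against a DMSO baseline was applied to ICAM-1 ELISA signal from primary human skin co-cultures harvested 24 h after treatment, with SRB staining of parallel wells for overt cytotoxicity.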

[8] = read-out: Interferon-gamma inducible Protein 10 (IP10), CXCL10 (gene 3627); assay: BSK_KF3CT_IP10: BioMAP Diversity Plus: KF3CT Assay for Interferon-gamma inducible Protein 10 (IP10) Biomarker Activity (AID 2283068); conditions: primary human keratinocytes with fibroblasts; actives raise or lower the signal
Procedure, shortened: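 KF3CT co-culture (keratinocytes + foreskin fibroblasts), 24 h compound, IP-10 by ELISA; bidirectional fit vs DMSO baseline.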

[9] = BSK_KF3CT_SRB: Viability Assessment in the BioMAP Diversity Plus: KF3CT Assay (AID 2283069); conditions: primary human keratinocytes with fibroblasts;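 also: total protein by sulforhodamine B staining as a cytotoxicity measure; read 24 h after compound addition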
Procedure, shortened: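 Human primary keratinocyte plus foreskin fibroblast co-culture exposed to chemicals for 24 h. Total protein measured by 0.1% sulforhodamine B staining after 10% TCA fixation, read at 560 nm; bidirectional fitting versus DMSO baseline.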

[10] = read-out: Interleukin-1 alpha (IL1a), IL1A (gene 3552); assay: BSK_KF3CT_IL1a: BioMAP Diversity Plus: KF3CT Assay for Interleukin-1 alpha (IL1a) Biomarker Activity (AID 2283070); conditions: primary human keratinocytes with fibroblasts; actives raise or lower the signal
Procedure, shortened: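 Human keratinocyte plus foreskin fibroblast primary co-culture, sampled 24 h after chemical dosing. IL-1a measured by ELISA; responses fitted bidirectionally against DMSO baseline (negative control), so gain or loss of signal both count.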

[11] = read-out: TIMP metallopeptidase inhibitor 2 (TIMP2), TIMP2 (gene 7077); assay: BSK_KF3CT_TIMP2: BioMAP Diversity Plus: KF3CT Assay for TIMP metallopeptidase inhibitor 2 (TIMP2) Biomarker Activity (AID 2283071); conditions: primary human keratinocytes with fibroblasts; actives raise or lower the signal
Procedure, shortened: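 Keratinocyte–fibroblast co-culture, 24 h exposure; TIMP-2 ELISA, DMSO-normalised bidirectional fit. Parallel SRB (0.1%, TCA-fixed, 560 nm) total-protein staining gauges cytotoxicity.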

[12] = read-out: Transforming growth factor beta 1 (TGFb1), TGFB1 (gene 7040); assay: BSK_KF3CT_TGFb1: BioMAP Diversity Plus: KF3CT Assay for Transforming growth factor beta 1 (TGFb1) Biomarker Activity (AID 2283072); conditions: primary human keratinocytes with fibroblasts; actives raise or lower the signal
Procedure, shortened: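 Signal changes in either direction, relative to DMSO, define activity here. TGF-b1 is read by ELISA from a human keratinocyte-fibroblast co-culture 24 h post-dose.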

[13] = read-out: C-C motif chemokine 2 (Homo sapiens) (UniProt P13500); assay: BSK_KF3CT_MCP1: BioMAP Diversity Plus: KF3CT Assay for Monocyte Chemoattractant Protein 1 (MCP1/CCL2) Biomarker Activity (AID 2283073); conditions: primary human keratinocytes with fibroblasts; actives raise or lower the signal
Procedure, shortened: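 Biomarker MCP-1 is measured by ELISA in primary human keratinocytes co-cultured with foreskin fibroblasts, 24 h after chemical treatment; DMSO serves as the negative control and activity baseline.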

[14] = read-out: Matrix Metallopeptidase 9 (MMP9), MMP9 (gene 4318); assay: BSK_KF3CT_MMP9: BioMAP Diversity Plus: KF3CT Assay for Matrix Metallopeptidase 9 (MMP9) Biomarker Activity (AID 2283074); conditions: primary human keratinocytes with fibroblasts; actives raise or lower the signal;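 as to AC50: MMP9 protein level quantified by ELISA in the co-culture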
Procedure, shortened: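 Keratinocyte plus foreskin fibroblast human primary skin co-culture was dosed with chemical and MMP-9 was quantified by ELISA 24 h later. Bidirectional curve fitting used DMSO as negative control and activity baseline.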

[15] = read-out: urokinase plasminogen activator (uPA), PLAU (gene 5328); assay: BSK_KF3CT_uPA: BioMAP Diversity Plus: KF3CT Assay for urokinase plasminogen activator (uPA) Biomarker Activity (AID 2283075); conditions: primary human keratinocytes with fibroblasts; actives raise or lower the signal
Procedure, shortened: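 Human keratinocyte plus foreskin fibroblast primary co-culture exposed to chemical for 24 h. uPA levels were quantified by ELISA, and activity was fitted bidirectionally against a DMSO negative-control baseline.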

CD40, CD40 (gene 958) = assay: BSK_LPS_CD40: BioMAP Diversity Plus: LPS Assay for CD40 Biomarker Activity (AID 2283076); conditions: primary human HUVEC with PBMC; actives raise or lower the signal
Procedure, shortened: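 Using a multiplexed primary human co-culture (umbilical vein endothelium plus PBMC), CD40 was read by ELISA 24 h after dosing, with cytotoxicity tracked by sulforhodamine B staining of parallel cultures and activity fitted bidirectionally versus DMSO.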

[16] = read-out: E-selectin (Homo sapiens) (UniProt P16581); assay: BSK_LPS_Eselectin: BioMAP Diversity Plus: LPS Assay for Eselectin Biomarker Activity (AID 2283077); conditions: primary human HUVEC with PBMC; actives raise or lower the signal
Procedure, shortened: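 Dose chemical onto LPS-driven HUVEC/PBMC co-culture; after 24 h, run ELISA for E-selectin; fit up- and down-going responses relative to DMSO control.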

[17] = read-out: Interleukin-8 (IL8), CXCL8 (gene 3576); assay: BSK_LPS_IL8: BioMAP Diversity Plus: LPS Assay for Interleukin-8 (IL8) Biomarker Activity (AID 2283078); conditions: primary human HUVEC with PBMC; actives raise or lower the signal
Procedure, shortened: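 In this LPS system, chemical-treated human umbilical vein endothelium/PBMC co-cultures were harvested at 24 h for IL-8 ELISA.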

[18] = BSK_LPS_SRB: Viability Assessment in the BioMAP Diversity Plus: LPS Assay (AID 2283079); conditions: primary human HUVEC with PBMC;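 also: total protein by sulforhodamine B absorbance as a cytotoxicity measure; measured one day after compound addition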
Procedure, shortened: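 Cytotoxicity endpoint in human endothelial–PBMC co-culture: 24 h exposure, then SRB (0.1%) staining, 560 nm read.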

[19] = read-out: Interleukin-1 alpha (IL1a), IL1A (gene 3552); assay: BSK_LPS_IL1a: BioMAP Diversity Plus: LPS Assay for Interleukin-1 alpha (IL1a) Biomarker Activity (AID 2283080); conditions: primary human HUVEC with PBMC; actives raise or lower the signal
Procedure, shortened: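 Primary human HUVEC and PBMC co-culture stimulated with LPS is dosed and harvested at 24 h. Both increases and decreases in ELISA-measured IL-1a are scored relative to DMSO.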

Measured: AC50

Chain of E-selectin (Homo sapiens) (P16581 whole entry, looked up): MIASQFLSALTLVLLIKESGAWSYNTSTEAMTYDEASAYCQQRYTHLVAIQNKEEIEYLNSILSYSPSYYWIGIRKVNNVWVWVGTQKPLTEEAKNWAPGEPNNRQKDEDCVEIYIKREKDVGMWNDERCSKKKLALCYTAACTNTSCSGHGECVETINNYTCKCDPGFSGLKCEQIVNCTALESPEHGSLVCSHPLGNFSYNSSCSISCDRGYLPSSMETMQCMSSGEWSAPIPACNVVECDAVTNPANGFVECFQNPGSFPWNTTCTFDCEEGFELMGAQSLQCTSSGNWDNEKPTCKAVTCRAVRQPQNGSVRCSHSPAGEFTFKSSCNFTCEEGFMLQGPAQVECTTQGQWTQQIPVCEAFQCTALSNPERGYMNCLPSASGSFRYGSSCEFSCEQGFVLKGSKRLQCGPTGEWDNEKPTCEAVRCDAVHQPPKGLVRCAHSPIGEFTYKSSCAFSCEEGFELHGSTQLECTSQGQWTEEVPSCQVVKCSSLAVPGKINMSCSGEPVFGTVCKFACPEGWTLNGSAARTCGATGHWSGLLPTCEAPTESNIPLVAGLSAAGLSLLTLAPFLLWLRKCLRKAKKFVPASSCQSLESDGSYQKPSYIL

CCSC(C)CC1CC(=O)C(C(CC)=NOC/C=C/Cl)=C(O)C1 (centres undefined)
active: [17] 90.3 nM
inactive: all other assays above

CC12CC1(C)C(=O)N(c1cc(Cl)cc(Cl)c1)C2=O (centres undefined)
not listed: [6]
inactive: all other assays above

O=Cc1cccc(Oc2ccccc2)c1
not listed: [7]
inactive: all other assays above

Nc1ccc(-c2ccc(N)c(Cl)c2)cc1Cl
active: [14] 4.21 µM | [18] 7.78 µM
not listed: [7]
inactive: all other assays above

CCN1CCC2(CC1)COc1cc3c(cc12)N(C(=O)c1ccc(-c2ccc(-c4nnc(C)o4)cc2C)cc1)CC3
active: [1] 6.07 µM | [2] 9.3 µM | [3] 11.2 µM | [4] 9.25 µM | [5] 7.34 µM | [6] 9.28 µM | [8] 28.4 µM | [9] 20.8 µM | [10] 31.4 µM | [11] 17.9 µM | [12] 18.7 µM | [13] 27 µM | [14] 14.3 µM | [15] 29.9 µM | CD40, CD40 (gene 958) 9.75 µM | [16] 29.3 µM | [17] 14100 nM | [18] 14.7 µM | [19] 9.03 µM

O=C(O)C(F)(F)C(F)(F)C(F)(F)C(F)(F)C(F)(F)C(F)(F)C(F)(F)C(F)(F)C(F)(F)C(F)(F)F
inactive: CD40, CD40 (gene 958) | [16] | [17] | [18] | [19]
active: [1] 9.04 µM and 5.23 µM and 5.22 µM | [2] 9.33 µM and 5.14 µM and 5.31 µM | [3] 11.5 µM and 4.94 µM and 5.08 µM | [4] 6.98 µM and 5.59 µM and 6.54 µM | [5] 11.7 µM and 3.07 µM and 4.25 µM | [7] 12.9 µM and 5 µM and 4.73 µM | [8] 6.91 µM and 5.45 µM and 5.25 µM | [9] 9.99 µM and 5.01 µM and 5.38 µM | [10] 10.8 µM and 3.41 µM and 5.06 µM | [11] 9.27 µM and 6.15 µM and 6.13 µM | [12] 5.59 µM | [13] 7.51 µM and 4.5 µM and 4.55 µM | [14] 6.03 µM and 3.85 µM and 4.19 µM | [15] 9.7 µM and 5.47 µM and 5.16 µM | CD40, CD40 (gene 958) 29.5 µM | [17] 33.8 µM and 2.03 µM | [18] 34.8 µM | [19] 29.6 µM
